From PubChem BioAssay (EPA / NIEHS)
Active and inactive are the calls of the source. Rule for the calls: active = hit-call score of the fitted dose curve at least 0.9, where 1 is the maximum; inactive = score below 0.9.

Tests used:
Conditions in all cases: mRNA level, 48 h; actives raise or lower the signal
[1] = read-out: Alkaline Phosphatase, Placental (ALPP) gene, ALPP (gene 250); test: LTEA_HepaRG_ALPP: Life Technologies and Expression Analysis (LTEA) Assay for Alkaline Phosphatase, Placental (ALPP) gene using HepaRG (AID 2283468)
Summary of the method: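 Using human liver HepaRG cells, chemicals are tested in duplicate over 48 h at half-log concentrations topping at 100 uM; phenobarbital 1 mM serves as induction control. ALPP mRNA change by qRT-PCR, bidirectional fit against vehicle.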

[2] = read-out: Bcl-2 (BAD) gene, BAD (gene 572); test: LTEA_HepaRG_BAD: Life Technologies and Expression Analysis (LTEA) Assay for Bcl-2 (BAD) gene using HepaRG (AID 2283469)
Summary of the method: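 Differentiated human HepaRG cells in serum-free induction medium were exposed in duplicate for 48 h to eight concentrations (top 100 uM, half-log steps, 0.5% DMSO). BAD mRNA was quantified by qRT-PCR normalised to ACTB, GAPDH and POLR2A, with bidirectional fitting versus DMSO.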

[3] = read-out: Bcl-2 (BAX) gene, BAX (gene 581); test: LTEA_HepaRG_BAX: Life Technologies and Expression Analysis (LTEA) Assay for Bcl-2 (BAX) gene using HepaRG (AID 2283470)
Summary of the method: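 Differentiated HepaRG cells exposed 48 h in serum-free induction medium, eight half-log concentrations from 100 uM, in duplicate, 0.5% DMSO vehicle. BAX mRNA by TaqMan qRT-PCR, normalised to ACTB, GAPDH and POLR2A.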

[4] = read-out: adenosine kinase (ADK) gene, ADK (gene 132); test: LTEA_HepaRG_ADK: Life Technologies and Expression Analysis (LTEA) Assay for adenosine kinase (ADK) gene using HepaRG (AID 2283471)
Summary of the method: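 Following 48 h exposure of HepaRG cells in 0.5% DMSO (top concentration 100 uM, duplicate wells), ADK mRNA induction or suppression was measured by qRT-PCR, normalised to ACTB/GAPDH/POLR2A, and fitted bidirectionally relative to vehicle.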

[5] = read-out: Alpha-fetoprotein (AFP) gene, AFP (gene 174); test: LTEA_HepaRG_AFP: Life Technologies and Expression Analysis (LTEA) Assay for Alpha-fetoprotein (AFP) gene using HepaRG (AID 2283472)
Summary of the method: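 Differentiated human HepaRG cells exposed 48 h in serum-free induction medium, 8-point half-log series from 100 uM in 0.5% DMSO, duplicate. AFP mRNA by qRT-PCR, normalized to ACTB, GAPDH, POLR2A; bidirectional fit vs DMSO.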

BCL2L11 (gene 10018) = test: LTEA_HepaRG_BCL2L11: Life Technologies and Expression Analysis (LTEA) Assay for Bcl-2 (BCL2L11) gene using HepaRG (AID 2283473)
Summary of the method: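 Human hepatic HepaRG cultures are treated 48 h with test chemicals (maximum 100 uM, 0.5% DMSO vehicle). Expression of BCL2L11 is measured by qRT-PCR against ACTB, GAPDH and POLR2A, with activity in either direction scored relative to vehicle.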

[6] = read-out: Apolipoprotein A-V (APOA5) gene, APOA5 (gene 116519); test: LTEA_HepaRG_APOA5: Life Technologies and Expression Analysis (LTEA) Assay for Apolipoprotein A-V (APOA5) gene using HepaRG (AID 2283474)
Summary of the method: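 Concentration-response of APOA5 expression in HepaRG: eight half-log doses to 100 uM, 48 h, qRT-PCR normalized to ACTB/GAPDH/POLR2A, bidirectional fitting with 0.5% DMSO as baseline.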

[7] = read-out: Apoptosis regulator Bcl-2 (Homo sapiens) (UniProt P10415); test: LTEA_HepaRG_BCL2: Life Technologies and Expression Analysis (LTEA) Assay for Bcl-2 gene using HepaRG (AID 2283475)
Summary of the method: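 Differentiated human HepaRG cells in serum-free induction medium exposed 48 h, in duplicate, to 8-point half-log series from 100 uM in 0.5% DMSO. BCL2 mRNA by qRT-PCR (TaqMan/Fluidigm), normalized to ACTB, GAPDH, POLR2A; bidirectional fit against DMSO.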

Caspase-3 (Homo sapiens) = Caspase-3 (Homo sapiens) (UniProt P42574); test: LTEA_HepaRG_CASP3: Life Technologies and Expression Analysis (LTEA) Assay for cysteine-aspartic acid protease (CASP3) using HepaRG (AID 2283477)
Summary of the method: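 Transcript-level assay: CASP3 mRNA in human HepaRG after 48 h treatment, eight half-log concentrations from 100 uM in 0.5% DMSO, quantified by qRT-PCR.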

[8] = read-out: Bcl-2 (BID) gene, BID (gene 637); test: LTEA_HepaRG_BID: Life Technologies and Expression Analysis (LTEA) Assay for Bcl-2 (BID) gene using HepaRG (AID 2283476)
Summary of the method: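 Gene expression by qRT-PCR in HepaRG cells after 48 h exposure, duplicate wells, eight half-log concentrations topping at 100 uM in 0.5% DMSO. Normalized to ACTB, GAPDH, POLR2A; bidirectional fitting relative to DMSO.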

Measured: AC50

Chain of Caspase-3 (Homo sapiens) (P42574 whole entry, looked up): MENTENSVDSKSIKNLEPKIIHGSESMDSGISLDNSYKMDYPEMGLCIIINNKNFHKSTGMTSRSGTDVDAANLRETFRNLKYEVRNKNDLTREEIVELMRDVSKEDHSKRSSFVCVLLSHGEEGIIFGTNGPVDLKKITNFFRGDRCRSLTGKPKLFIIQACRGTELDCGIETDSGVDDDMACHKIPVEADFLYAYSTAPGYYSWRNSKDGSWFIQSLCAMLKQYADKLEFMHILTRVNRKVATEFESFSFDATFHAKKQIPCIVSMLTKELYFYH
Chain of Apoptosis regulator Bcl-2 (Homo sapiens) (P10415 whole entry, looked up): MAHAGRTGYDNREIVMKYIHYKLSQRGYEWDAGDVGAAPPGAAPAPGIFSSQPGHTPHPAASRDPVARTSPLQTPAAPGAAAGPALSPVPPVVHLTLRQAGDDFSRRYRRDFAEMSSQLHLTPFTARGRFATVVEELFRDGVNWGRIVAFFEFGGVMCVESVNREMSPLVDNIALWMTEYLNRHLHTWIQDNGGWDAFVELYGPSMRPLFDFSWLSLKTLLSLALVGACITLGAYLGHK

CCCOc1sc(C(=O)N2CCC(c3cc(CN)ccc3F)CC2)c(C)c1Br
not listed: [8]
inactive: all other assays above

O=[N+]([O-])c1ccc(O)cc1
not listed: BCL2L11 (gene 10018)
inactive: all other assays above

CCCCCCCCC(=O)O
not listed: BCL2L11 (gene 10018)
inactive: all other assays above

CCCCOCCO
not listed: [8]
inactive: all other assays above

O=C(O)c1ccccc1C(c1ccc(O)cc1)c1ccc(O)cc1
inactive: all assays above

NC(=O)N1C(=O)C(C(=O)c2cc(Cl)cs2)c2cc(F)c(Cl)cc21 (stereo not given)
inactive: [2] | [3] | [5] | BCL2L11 (gene 10018)
active: [1] 50 µM | [4] 17.5 µM | [6] 35.1 µM | [7] 50 µM | Caspase-3 (Homo sapiens) 19.1 µM

NC(=O)N(O)[C@@H]1C=C[C@H](Oc2cccc(Oc3ccc(F)cc3)c2)C1
active: [1] 3.76 µM | [3] 64.5 µM | [5] 20.2 µM | [6] 37.7 µM | [7] 73.9 µM
inactive: [2] | [4] | [8] | Caspase-3 (Homo sapiens)

CCCCCCCCOC(=O)CCCCCCCCC(=O)OCCCCCCCC
not listed: [8]
inactive: all other assays above

CCOC(=O)CC(O)(CC(=O)OCC)C(=O)OCC
inactive: all assays above

O=c1c(-c2ccc(O)cc2)coc2cc(O)ccc12
not listed: BCL2L11 (gene 10018)
inactive: all other assays above

CC(C)CCCCCCOC(=O)CCCCC(=O)OCCCCCCC(C)C
not listed: BCL2L11 (gene 10018)
inactive: all other assays above

Oc1cccc(O)c1
not listed: [8]
inactive: all other assays above

CC(C)(C)c1cc(C(C)(C)C)c(O)c(C(C)(C)C)c1
active: [5] 39.8 µM
not listed: [8]
inactive: all other assays above

ClC1=C(Cl)C(Cl)(Cl)C(Cl)=C1Cl
inactive: all assays above

CCC(=C(c1ccc(O)cc1)c1ccc(OCCN(C)C)cc1)c1ccccc1
active: [4] 75.2 µM | Caspase-3 (Homo sapiens) 89.8 µM
not listed: BCL2L11 (gene 10018)
inactive: all other assays above

CC(=O)CC(C)(C)O
inactive: all assays above

COCC(C)OCC(C)O (stereo not given)
inactive: all assays above

C=C(C)C(=O)OCCC(F)(F)C(F)(F)C(F)(F)C(F)(F)C(F)(F)C(F)(F)F
inactive: all assays above

CC(C)(C)CC(C)(C)c1ccc(O)c(-n2nc3ccccc3n2)c1
inactive: all assays above

COc1ccc([N+](=O)[O-])cc1N
not listed: [8]
inactive: all other assays above

CC(O)CO (stereo not given)
not listed: [8]
inactive: all other assays above

CCCCC(CC)COC(=O)CCCCC(=O)OCC(CC)CCCC (stereo not given)
not listed: [8]
inactive: all other assays above
